Laboratory results from PubChem BioAssay AID746 (The Scripps Research Institute Molecular Screening Center, 2007).
Among all 60,000 compounds or so, about 370 (0.62%) were called active. Shown is part of a subset that was picked to be rich in actives. Unmarked numbers belong to inactive results. Cut-off read from the data, not from the text of the source: active = inhibition above about 17%; inactive = the rest.

target: Mitogen-activated protein kinase 10 (Homo sapiens) (UniProt P53779); assay: inhibition of human JNK3 enzyme – biochemical, purified enzyme, primary screen (AID 746); settings: purified JNK3 kinase activity, HTS; at 8 µM; stronger effect = higher value;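 note: 0% = DMSO and 100% = reference inhibitor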
Sequence (P53779 whole entry, looked up): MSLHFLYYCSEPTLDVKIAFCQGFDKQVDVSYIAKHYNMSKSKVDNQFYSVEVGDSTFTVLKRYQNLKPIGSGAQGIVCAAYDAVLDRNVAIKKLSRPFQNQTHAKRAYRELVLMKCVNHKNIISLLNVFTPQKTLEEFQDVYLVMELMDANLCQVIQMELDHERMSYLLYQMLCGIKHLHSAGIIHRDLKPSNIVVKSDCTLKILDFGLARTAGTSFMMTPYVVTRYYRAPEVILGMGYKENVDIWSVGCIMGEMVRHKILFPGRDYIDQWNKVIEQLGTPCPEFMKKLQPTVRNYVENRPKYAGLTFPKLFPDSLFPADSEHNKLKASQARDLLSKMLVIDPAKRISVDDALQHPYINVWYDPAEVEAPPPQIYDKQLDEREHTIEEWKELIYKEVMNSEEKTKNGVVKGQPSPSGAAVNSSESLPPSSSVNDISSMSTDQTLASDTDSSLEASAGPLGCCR

**Q.** COc1cccc(-c2nc3n(n2)C(c2ccccc2Cl)C(C(N)=O)=C(C)N3)c1 (stereo unspecified) was tested. Which inhibition did it give?
**A.** 1.25%

**Q.** How did the inhibition turn out when Cc1cc(C(=O)N2CCN(c3ccccn3)CC2)c(C)o1 was run?
**A.** 2.54%

**Q.** With Cc1ccc2oc(=O)c3cnn(CC(=O)N4CCN(c5ccccn5)CC4)c3c2c1 as the compound, how does the inhibition read?
**A.** 37.2% (active)

**Q.** Which inhibition does the source give for CCOC(=O)c1cc2sccc2n1Cc1ccc(C#N)cc1 here?
**A.** 4.65%

**Q.** Which inhibition does the source give for Cn1c(=O)[nH]c(=O)c2c1nc(CN1CCN(c3ccccc3F)CC1)n2CCc1ccccc1 here?
**A.** 3.94%

**Q.** Which inhibition does the source give for O=C(NCCN1CCOCC1)c1c(F)c(F)c(F)c(F)c1F here?
**A.** 7.3%

**Q.** How did the inhibition turn out when CCC(c1nnnn1C1CCCC1)N1CCN(C(=O)c2ccco2)CC1 (stereo unspecified) was run?
**A.** -1.42%

**Q.** CCOc1ccc(C(=O)Nc2ccncc2)cc1 was tested. Which inhibition did it give?
**A.** 0.07%

**Q.** How did the inhibition turn out when Fc1c(F)c(C(F)(F)F)c(F)c(F)c1N1CCN(c2ccc3nnc(C(F)(F)F)n3n2)CC1 was run?
**A.** -2.37%

**Q.** Which inhibition does the source give for C=CCNc1nnc(SCC(=O)N2CCCCC2)c2ccccc12 here?
**A.** -2.85%

**Q.** CCOC(=O)C1CCN(C(=O)COc2cc(C)c(Br)c(C)c2)CC1 was tested. Which inhibition did it give?
**A.** 6.51%

**Q.** How did the inhibition turn out when COc1ccc(OC)c(C2N(c3ccccn3)C(=O)C3CCCN32)c1 (stereo unspecified) was run?
**A.** 1.09%

**Q.** How did the inhibition turn out when COc1ccc(C)c2sc(=NC(=O)c3ccc(C#N)cc3)n(C)c12 was run?
**A.** 1.99%

**Q.** Which inhibition does the source give for CCOC(=O)c1ccccc1NC(=O)CC1Nc2ccccc2NC1=O (stereo unspecified) here?
**A.** -0.55%

**Q.** Which inhibition does the source give for NC(=O)c1ccccc1NC(=O)c1ccccc1F here?
**A.** 13.4%

**Q.** Which inhibition does the source give for CCCC(=O)N=c1sc2cccc(F)c2n1C here?
**A.** -1.7%

**Q.** COc1ccccc1C(=O)N1CCN=C1SCc1cccnc1 was tested. Which inhibition did it give?
**A.** -7.75%

**Q.** Which inhibition does the source give for CCOC(=O)c1cccc(NC(=O)CCc2c(C)nc3ncnn3c2C)c1 here?
**A.** 4.2%

**Q.** CC(CN1CCCCC1)OC(=O)c1ccccc1Cl (stereo unspecified) was tested. Which inhibition did it give?
**A.** 2.81%

**Q.** For Cc1ccc2oc(=O)c3cnn(CC(=O)N4CCCCCC4)c3c2c1, which inhibition is on record?
**A.** 0.73%

**Q.** Which inhibition does the source give for O=C(Nc1nsc(-c2ccccc2)n1)c1ccncc1 here?
**A.** 1.54%

**Q.** With CCOC(=O)CC1C(=O)NCCN1C(=O)COc1ccc(Br)cc1C (stereo unspecified) as the compound, how does the inhibition read?
**A.** 1.6%

**Q.** COc1cc(C(=O)Nc2nccs2)cc(OC)c1OC was tested. Which inhibition did it give?
**A.** 8.3%

**Q.** COc1c(O)cccc1-c1nnn(CCC(=O)OCC(=O)c2ccccc2)n1 was tested. Which inhibition did it give?
**A.** 0.11%

**Q.** For Cc1ccsc1CNn1cnnc1SCc1ccccc1F, which inhibition is on record?
**A.** -1.56%

**Q.** For NC(=O)CSc1c[nH]c2ccccc12, which inhibition is on record?
**A.** 6.99%

**Q.** Which inhibition does the source give for CCOC(=O)c1c(NC(=O)c2cccs2)sc(C)c1C here?
**A.** 6.19%

**Q.** With CC(=O)N1CCN(c2ccc(NCc3ccc(C(C)C)cc3)cc2)CC1 as the compound, how does the inhibition read?
**A.** -4.46%

**Q.** With C=C1c2cc(CC)ccc2NC(=O)N1c1ccc(C)cc1 as the compound, how does the inhibition read?
**A.** -1.58%

**Q.** How did the inhibition turn out when CCn1c(SCCC(C)C)nnc1-c1c[nH]c2ccccc12 was run?
**A.** 2.85%

**Q.** Cc1cccn2c(=O)c3cc(C(=O)N4COCC4(C)C)n(C)c3nc12 was tested. Which inhibition did it give?
**A.** 5.99%

**Q.** For COc1ccc(CCN(C)C(=O)C2CCCN(Cc3ccc(OC)c(OC)c3)C2)cc1OC (stereo unspecified), which inhibition is on record?
**A.** 4.04%

**Q.** COC(=O)c1[nH]c2ccccc2c1NS(=O)(=O)c1ccc(OC)cc1OC was tested. Which inhibition did it give?
**A.** 2.86%

**Q.** CCCOc1ccc(C2C(C(=O)c3ccc(C)o3)=C(O)C(=O)N2CCCn2ccnc2)cc1 (stereo unspecified) was tested. Which inhibition did it give?
**A.** 42.8% (active)

**Q.** Which inhibition does the source give for CCOc1ccc2nc(N3CCCN(C(=O)Nc4ccccc4C)CC3)c(C#N)cc2c1 here?
**A.** 0.49%

**Q.** O=C(O)c1cccc2c1C(=O)N(C1CCCCC1)C2 was tested. Which inhibition did it give?
**A.** -0.07%

**Q.** With CCCCc1nc2ccccc2c(=O)n1NC(=O)c1c(O)c2cccc3c2n(c1=O)CC3 as the compound, how does the inhibition read?
**A.** -6.2%

**Q.** How did the inhibition turn out when O=C(COc1ncnc2ccccc12)NC(=O)NCc1ccccc1 was run?
**A.** 1.94%

**Q.** For O=C1C(C=NCC2CCCO2)=C(O)c2ccccc21 (stereo unspecified), which inhibition is on record?
**A.** 3.41%

**Q.** Which inhibition does the source give for Cc1cc(C)n(C(=O)c2ccc(C)c(S(=O)(=O)N3CCOCC3)c2)n1 here?
**A.** 1.61%

**Q.** O=C(CSc1nc2c(cnn2-c2ccc(F)cc2)c(=O)[nH]1)N1CCCCCC1 was tested. Which inhibition did it give?
**A.** 1.45%

**Q.** Which inhibition does the source give for CN(C)/C=C1/C(=O)Nc2ccccc21 here?
**A.** -8.06%

**Q.** For COc1ccccc1NC(=O)CSc1nnc(Cn2nnc(-c3ccccc3)n2)n1-c1ccccc1, which inhibition is on record?
**A.** -0.28%

**Q.** Which inhibition does the source give for COc1ccc(N2CCN(Cc3cc(=O)oc4ccc5ccccc5c34)CC2)cc1 here?
**A.** 11.2%

**Q.** With O=C(NCC12CC3CC(C1)CC(CNC(=O)N1CCCC1)(C3)C2)N1CCCC1 as the compound, how does the inhibition read?
**A.** 2.23%

**Q.** With COc1ccc(NC(C)=O)cc1NC(=O)CN1CCN(c2ccccn2)CC1 as the compound, how does the inhibition read?
**A.** 2.12%
